Our source for the z-score and composite z-score values is PubChem BioAssay.

Active and inactive are the calls of the source. Unless noted, no rule for the calls is given here.

The nature of test [1]: compound effects on lung adenocarcinoma cell viability – A549, calcein-AM fluorescence, 48 h, basal, profiling panel (AID 1162). Also: test concentration not given here. Conditions: higher = more signal.
Test [2] is described as follows: compound effects on differentiated 3T3-L1 adipocyte viability – cell-based, 3T3-L1 adipocytes, calcein-AM fluorescence, 48 h, basal, profiling panel (AID 1163). Also: test concentration not given here. Conditions: 3T3-L1 adipocytes viability, higher = more signal.
Test [3] is described as follows: compound effects on hepatocellular carcinoma cell viability – HepG2, calcein-AM fluorescence, 48 h, basal, profiling panel (AID 1164). Also: test concentration not given here. Conditions: higher = more signal.
Test [4] can be described thus: compound effects on multiple myeloma cell viability – MM1S, calcein-AM fluorescence, 48 h, basal, profiling panel (AID 1165). Also: test concentration not given here. Conditions: higher = more signal.
Test [5] in a line: calcein-AM signal in unstimulated myeloma cells – cell-based, calcein-AM fluorescence, 48 h, PK04 Diversity Set, profiling panel (AID 1166).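 Also: cells grown under basal conditions without added stimulus; test concentration not given here.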 Conditions: RPMI8226 myeloma viability, higher = more signal.
The nature of test [6]: JC-1 mitochondrial signal, unstimulated HepG2 cells – cell-based, JC-1 fluorescence, 24 h, 100 nL compound, profiling panel (AID 1167). Also: test concentration not given here. Conditions: HepG2 mitochondrial potential, higher = more signal.
Test [7] is described as follows: JC-1 mitochondrial signal, unstimulated adipocytes – cell-based, JC-1 fluorescence, 3T3-L1 adipocytes, 24 h, 100 nL compound, profiling panel (AID 1168). Also: test concentration not given here. Conditions: JC-1 mitochondrial fluorescence, higher = more signal, called active from +8 up or from −8 down.
Test [8] can be described thus: JC-1 mitochondrial signal, unstimulated myeloma cells – cell-based, JC-1 fluorescence, RPMI8226, 24 h, 100 nL compound, profiling panel (AID 1169). Also: test concentration not given here. Conditions: JC-1 mitochondrial potential fluorescence, higher = more signal.
Test [9] in a line: JC-1 mitochondrial signal, unstimulated MM1S myeloma – cell-based, JC-1 fluorescence, 24 h, 100 nL compound, profiling panel (AID 1170). Also: test concentration not given here. Conditions: MM1S mitochondrial potential, higher = more signal.
Test [10] is described as follows: resazurin metabolic signal in A549 cells – cell-based, resazurin fluorescence, 24 h, PK04 Diversity Set, profiling panel (AID 1171). Also: test concentration not given here. Conditions: A549 viability, higher = more signal, called active from +8 up or from −8 down.
Test [11] can be described thus: resazurin metabolic signal in HepG2 cells – cell-based, resazurin fluorescence, 24 h, PK04 Diversity Set, profiling panel (AID 1172). Also: test concentration not given here. Conditions: HepG2 viability, higher = more signal. (In general: Alamar Blue is a resazurin reagent that responds to reducing activity.)
A short description of test [12]: budding yeast growth changes without added modifier – OD600, strain BY4716, 24 h, basal condition, primary screen (AID 1173). Conditions: S. cerevisiae BY4716 growth, OD600, 24 h; higher = more signal, called active from +8 up or from −8 down.
A short description of test [13]: viability profiling in MM1S myeloma cells – cell-based, resazurin fluorescence, basal, 24 h, PK04 Diversity Set, profiling panel (AID 1174). Also: test concentration not given here. Conditions: higher = more signal, called active from +8 up or from −8 down.
The target in test [14] is Dihydroorotate dehydrogenase (quinone), mitochondrial (Plasmodium falciparum (isolate 3D7)) (UniProt Q08210). The experiment in a line: inhibition of P. falciparum DHODH – biochemical, C-terminal His tag, absorbance 600 nm, primary screen (AID 1175).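 Also: recombinant parasite enzyme with a five histidine tag at its C terminus; test concentration not given here.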 Conditions: PfDHODH enzyme, DCIP absorbance 600 nm; higher = more signal, called active from +8 up or from −8 down.
Test [15] is described as follows: inhibition of PAO1 biofilm formation – strain PAO1, LB-PBS medium, absorbance 600 nm, primary screen (AID 1176). Also: test concentration not given here. Conditions: P. aeruginosa PAO1 growth/biofilm, A600, 12 h; higher = more signal.
Test [16] is described as follows: growth modulation of vineyard yeast isolate – strain RM11-1a, OD600, basal, 24 h, primary screen (AID 1177).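 Also: cultures grown under basal conditions with no added stressor; test concentration not given here.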 Conditions: S. cerevisiae RM11-1a growth, OD600, 24 h; higher = more signal, called active from +8 up or from −8 down.
Test [17] can be described thus: growth of efflux-deficient E. coli DRC39 – strain DRC39, OD650, 24 h, E. coli filamentation inducers, primary screen (AID 1178).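 Also: growth measured as culture turbidity by optical density at 650 nm; test concentration not given here.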 Conditions: E. coli DRC39 acrAB, higher = more signal, called active from +8 up or from −8 down.
Test [18] in a line: growth of efflux-deficient E. coli DRC39 – strain DRC39, OD650, 48 h, E. coli filamentation inducers, primary screen (AID 1179).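 Also: screen aims at cell division blockers that make cells filament.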 Conditions: E. coli DRC39 delta-acrAB growth, higher = more signal, called active from +8 up or from −8 down.
A short description of test [19]: viability profiling in RPMI8226 myeloma cells – cell-based, resazurin fluorescence, basal, 24 h, PK04 Diversity Set, profiling panel (AID 1180).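 Also: RPMI8826 multiple myeloma cell line at 5000 cells per well; test concentration not given here.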 Conditions: higher = more signal.
For test [20], the target named is E3 ubiquitin-protein ligase XIAP (Homo sapiens) (UniProt P98170). The experiment in a line: small molecules binding XIAP protein – biophysical, small-molecule microarray, fluorescence 635 nm, primary screen (AID 1181).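 Also: score merges 667 nm emission and signal to noise over triplicate slides.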 Conditions: higher = more signal.
E3 ubiquitin-protein ligase XIAP (Homo sapiens), sequence (P98170 whole entry, looked up): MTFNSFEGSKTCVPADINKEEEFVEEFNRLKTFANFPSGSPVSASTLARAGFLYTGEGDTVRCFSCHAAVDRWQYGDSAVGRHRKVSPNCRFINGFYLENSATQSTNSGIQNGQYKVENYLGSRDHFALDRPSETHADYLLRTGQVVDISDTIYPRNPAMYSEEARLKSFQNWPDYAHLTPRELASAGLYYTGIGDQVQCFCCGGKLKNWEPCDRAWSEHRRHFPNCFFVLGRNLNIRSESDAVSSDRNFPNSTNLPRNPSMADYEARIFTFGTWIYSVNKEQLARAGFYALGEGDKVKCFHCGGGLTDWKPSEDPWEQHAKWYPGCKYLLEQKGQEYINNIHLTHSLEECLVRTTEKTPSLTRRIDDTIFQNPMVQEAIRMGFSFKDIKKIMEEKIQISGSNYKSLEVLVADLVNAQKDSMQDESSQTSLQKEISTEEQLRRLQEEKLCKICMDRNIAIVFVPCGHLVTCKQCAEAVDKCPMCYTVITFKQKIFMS

Dihydroorotate dehydrogenase (quinone), mitochondrial (Plasmodium falciparum (isolate 3D7)), sequence (Q08210 whole entry, looked up): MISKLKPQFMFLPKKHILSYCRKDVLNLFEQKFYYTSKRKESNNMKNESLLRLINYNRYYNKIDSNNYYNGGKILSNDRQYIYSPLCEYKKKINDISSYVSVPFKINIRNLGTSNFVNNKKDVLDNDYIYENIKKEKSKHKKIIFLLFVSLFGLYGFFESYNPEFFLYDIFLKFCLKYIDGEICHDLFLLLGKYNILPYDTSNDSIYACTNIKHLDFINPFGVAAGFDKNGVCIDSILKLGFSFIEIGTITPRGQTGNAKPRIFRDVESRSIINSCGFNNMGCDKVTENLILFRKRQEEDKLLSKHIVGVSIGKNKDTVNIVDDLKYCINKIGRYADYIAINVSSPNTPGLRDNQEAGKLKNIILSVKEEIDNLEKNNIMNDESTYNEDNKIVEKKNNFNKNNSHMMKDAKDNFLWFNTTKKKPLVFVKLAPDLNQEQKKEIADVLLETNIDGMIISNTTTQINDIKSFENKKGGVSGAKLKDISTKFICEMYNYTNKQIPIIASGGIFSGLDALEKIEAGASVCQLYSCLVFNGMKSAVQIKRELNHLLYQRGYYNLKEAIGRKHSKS

Take `COC(=O)[C@@]1(Cc2ccccc2)[C@H]2c3cc(C(=O)N(C)C)n(Cc4cc(C)n(C)n4)c3C[C@H]2CN1C(=O)c1ccccc1`: the z-score in test [1] was -0.997; in [2], 0.461; in test [3], 0.0271; in test [4] it was -0.47; in test [5], -0.965; in [6], 1.17. The z-score in test [7] is -1.24 (inactive); in [8], -0.0807; in test [9], 0.0916; in test [10] it was -0.236 (inactive); in test [11], -1.03; in [12], 0.289 (inactive). For the same molecule, the z-score in test [13] was -0.99 (inactive); in [15] it was 0.687 (inactive); in test [16] it was -0.211 (inactive); in test [17], -1.12 (inactive); in test [18], -0.944 (inactive); in [19], -0.566. Besides, the composite z-score was -0.857 (inactive) in [14] and 0.0737 in test [20].

As for `O=c1oc(-c2ccccc2)nc2cc(Br)ccc12`, the z-score in test [1] was -0.423; in [2] it was 0.111; in test [3] it was 0.659; in test [4], -1.99; in [5] it was -0.633; in test [6], -0.773. The z-score in [7] is 0.67 (inactive); in test [8], -0.0586; in test [9] it was 0.873; in test [10], -0.141 (inactive); in test [11], -0.284; in test [12], -2.41 (inactive). The z-score was 0.0202 (inactive) in test [13]; 0.0493 (inactive) in [15]; 1.6 (inactive) in test [16]; -0.117 (inactive) in test [17]; -0.39 (inactive) in [18]; -0.194 in test [19]. In addition, the figures for the composite z-score in test [14] and in test [20] were 0.336 (inactive) and 0.208, respectively.

On to `COc1ccc([Si](C)(C)[C@H]2[C@H](CC(=O)N(CCO)Cc3ccccc3)O[C@@]3(C(=O)N(Cc4cccc(N5CCC5=O)c4)c4ccccc43)[C@@H]2C)cc1`, for which the z-score in test [1] is -1.42; in [2], 1.48; in test [3] it was -1.93; in test [4], -1.6; in test [5] it was -4.08; in [6], 0.967. In addition, the z-score in test [7] was 0.498 (inactive); in [8], -0.873; in test [9] it was -1.27; in test [10], -1.97 (inactive); in [11] it was -0.412; in test [12] it was -0.0113 (inactive). The z-score is -2.76 (inactive) in [13]; 0.295 (inactive) in test [15]; 1.17 (inactive) in [16]; 0.405 (inactive) in test [17]; 0.169 (inactive) in test [18]; -3.11 in [19]. For the same molecule, the composite z-score is -1.19 (inactive) in test [14] and 0.0259 in test [20].

For `O=C1c2ccccc2[C@@]2(Cc3ccccc3N(Cc3ccccc3)C2=O)[C@H](c2ccc(CO)cc2)N1C1CCCCC1`, the z-score is -0.774 in test [1]; -0.752 in [2]; -0.466 in test [3]; -0.144 in test [4]; -0.977 in test [5]; -0.689 in test [6]. Moreover, the z-score in test [7] was 0.604 (inactive); in [8], -0.582; in test [9], -1.32; in test [10] it was -0.022 (inactive); in test [11], 0.281; in test [12] it was 1.61 (inactive). In addition, the z-score was -0.242 (inactive) in test [13]; 0.407 (inactive) in test [15]; 1.57 (inactive) in [16]; 0.281 (inactive) in [17]; 0.256 (inactive) in test [18]; -0.0776 in test [19]. The figures for the composite z-score in test [14] and in [20] were -11.6 (active) and -0.239, respectively.

Consider `COCCOC(=O)N1C(=O)[C@@]2(c3cc(C#CCNC(N)=O)ccc31)[C@H](c1ccccc1OCCO)N1[C@H](c3ccccc3)[C@H](c3ccccc3)OC(=O)[C@H]1[C@@H]2C(N)=O`, for which the z-score in test [1] was -0.0052; in test [2], -0.131; in [3], -0.617; in [4] it was -0.456; in test [5], 0.0352; in [6], -1.83. The z-score in test [7] was 0.369 (inactive); in [8], -0.115; in [9], -1.08; in [10], 0.0565 (inactive); in [11], -0.554; in test [12], 1.91 (inactive). Further, the z-score in test [13] was -0.279 (inactive); in [15], 0.971 (inactive); in [16], 2.64 (inactive); in test [17], -0.144 (inactive); in test [18], -0.375 (inactive); in test [19] it was 0.138. Also, the composite z-score in test [14] was 1.39 (inactive); in test [20] it was -0.0525.

For `COc1cc2c(cc1O)C(C)N(Cc1cccc(OC(F)(F)F)c1)CC2` (stereo not given), the z-score in [1] is -0.762; in test [2], 0.815; in test [3], -1.51; in test [4] it was -2.34; in test [5] it was -2; in [6] it was 0.0471. For the same molecule, the z-score in [7] is -0.793 (inactive); in test [8], 0.0842; in test [9], -1.24; in test [10], 0.849 (inactive); in test [11] it was 0.177; in test [12], -0.713 (inactive). Further, the z-score in test [13] was -1.33 (inactive); in [15], -0.255 (inactive); in [16], 0.279 (inactive); in test [17] it was 0.506 (inactive); in test [18], 0.324 (inactive); in [19] it was -0.622. Besides, the figures for the composite z-score in [14] and in [20] were -1.44 (inactive) and 0.427, respectively.

As to `COC(=O)[C@@]1(Cc2ccc(OC)cc2)[C@H]2c3cc(C(=O)N4CCCC4)n(Cc4cc(F)cc5c4OCOC5)c3C[C@H]2CN1C(=O)c1ccccc1`, the z-score in test [1] is -1.67; in [2] it was -0.151; in test [3] it was -0.675; in [4] it was -3.31; in [5] it was -3.81; in test [6] it was 0.912. In addition, the z-score in test [7] was -0.562 (inactive); in test [8] it was -0.753; in test [9], -2.72; in [10], -1.5 (inactive); in test [11], -1.47; in test [12], 0.433 (inactive). The z-score is -5.86 (inactive) in test [13]; 0.687 (inactive) in test [15]; -0.334 (inactive) in test [16]; -1.32 (inactive) in test [17]; -1.24 (inactive) in test [18]; -3.53 in test [19]. Moreover, the composite z-score was -0.607 (inactive) in [14] and 0.389 in test [20].

`CN1CCC(CCCO)=CC1c1ccc(CN2CCCC2)cc1` (stereo not given): the z-score in test [1] was -0.701; in test [2], 0.143; in [3] it was -0.86; in test [4] it was -0.52; in test [5], 0.559; in [6], 0.217. Also, the z-score was -0.0668 (inactive) in [7]; -0.714 in test [8]; 0.00742 in test [9]; 0.819 (inactive) in test [10]; 0.106 in test [11]; -1.33 (inactive) in test [12]. Moreover, the z-score is -0.202 (inactive) in test [13]; 0.661 (inactive) in test [15]; -0.0607 (inactive) in test [16]; 0.0543 (inactive) in test [17]; 0.201 (inactive) in test [18]; -0.304 in [19]. Moreover, the results for the composite z-score in test [14] and in test [20] were -0.27 (inactive) and 0.194, respectively.

Regarding `COCCOC(=O)N1C(=O)[C@@]2(c3cc(C#CCCO)ccc31)[C@H](c1ccc(O)cc1)N1[C@H](c3ccccc3)[C@H](c3ccccc3)OC(=O)[C@H]1[C@@H]2C(N)=O`, the z-score in test [1] is 0.111; in test [2], -0.0323; in test [3] it was 1.97; in [4] it was 0.189; in test [5], -0.934; in test [6], -0.958. Besides, the z-score in [7] was -1.44 (inactive); in test [8], 0.057; in [9] it was -0.915; in test [10], -0.322 (inactive); in [11], -0.231; in test [12], 0.0254 (inactive). For the same molecule, the z-score in test [13] is -0.644 (inactive); in test [15] it was 0.911 (inactive); in test [16] it was 0.565 (inactive); in test [17], 0.145 (inactive); in test [18], 0.138 (inactive); in test [19], -1.08. For the same molecule, the composite z-score in test [14] was -0.294 (inactive); in test [20], -0.0272.
